# Results filed as inconclusive are left out. Activity calls are given as the source filed them. Unless noted, calls follow the shape of the dose curve; as a rule, active = well fitted inhibition curve with a large enough effect; inconclusive = small, poorly fitted or top-dose-only effect; inactive = flat fitted curve, though single readings scatter.
# What was measured:
# [1] = qHTS drug screen for cell cycle checkpoint inhibitors in PARPi-resistant BRCA-mutant ovarian cancer cell lines. (AID 1963452; calls by dose curve); conditions: PEO1/OlaR viability, CellTiter-Glo luminescence, 96 h, stronger effect = lower value
# How it was run: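 PEO1, PEO4 and PEO1/OlaR ovarian cancer cells, 600 per well, exposed 96 h at 37C to a dilution series. Viability read by CellTiter-Glo luminescence, normalized to DMSO and empty wells; activity summarized as Z-AUC.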
# [2] = qHTS for identification of novel therapeutic agents for treatment of microphthalmiaassociated transcription factor (MiT) renal cell carcinoma (RCC) (AID 1963991; calls by dose curve; also: potency is read from the fitted curve at half-maximal effect); conditions: CellTiter-Glo, 48 h; for z-score: stronger effect = lower value
# How it was run: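 Three TFE3-fusion RCC lines (UOK109, UOK124, UOK145), 500 cells/well in complete medium, were treated with MIPE 4.0 compounds for 48 hours at 37 C. Viability was by CellTiter-Glo luminescence, normalized to DMSO (100%) and empty wells (0%); curves fitted over 11 concentrations.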
# [3] = qHTS profiling for inhibitors of Plasmodium falciparum proliferation (AID 504749); also: nearly all actives have a fitted effect of over 60% in size; also: potency is read from the fitted curve at half-maximal effect;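 as to activity, negative = inhibition: 0% = DMSO vehicle and full inhibition = artemisinin control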; conditions: P. falciparum in erythrocytes, SYBR Green DNA, 72 h
# How it was run: (§1)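 Readout was DNA-dye fluorescence from lysed cultures, ex 485/em 535 nm. Parasitized red cells had grown 72 h with compound; data scaled between 0.29 uM artemisinin and DMSO wells and corrected using vehicle-only plates.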
# 3D7 = assay: as above; conditions: P. falciparum in erythrocytes, SYBR Green DNA, 72 h; series mostly up to 28.7 µM
# How it was run: as §1
# 7G8 = assay: as above; conditions: P. falciparum in erythrocytes, SYBR Green DNA, 72 h; series mostly up to 28.7 µM
# How it was run: as §1
# AA1029 = assay: as above; conditions: P. falciparum in erythrocytes, SYBR Green DNA, 72 h; series mostly up to 28.7 µM
# How it was run: as §1
# AS120 = assay: as above; conditions: P. falciparum in erythrocytes, SYBR Green DNA, 72 h; series mostly up to 28.7 µM
# How it was run: as §1
# ATS189 = assay: as above; conditions: P. falciparum in erythrocytes, SYBR Green DNA, 72 h; series mostly up to 28.7 µM
# How it was run: as §1
# ATS95 = assay: as above; conditions: P. falciparum in erythrocytes, SYBR Green DNA, 72 h; series mostly up to 28.7 µM
# How it was run: as §1
# C2A = assay: as above; conditions: P. falciparum in erythrocytes, SYBR Green DNA, 72 h; series mostly up to 28.7 µM
# How it was run: as §1
# CP185 = assay: as above; conditions: P. falciparum in erythrocytes, SYBR Green DNA, 72 h; series mostly up to 28.7 µM
# How it was run: as §1
# CP191 = assay: as above; conditions: P. falciparum in erythrocytes, SYBR Green DNA, 72 h; series mostly up to 28.7 µM
# How it was run: as §1
# CP192 = assay: as above; conditions: P. falciparum in erythrocytes, SYBR Green DNA, 72 h; series mostly up to 28.7 µM
# How it was run: as §1
# CP194 = assay: as above; conditions: P. falciparum in erythrocytes, SYBR Green DNA, 72 h; series mostly up to 28.7 µM
# How it was run: as §1
# CP201 = assay: as above; conditions: P. falciparum in erythrocytes, SYBR Green DNA, 72 h; series mostly up to 28.7 µM
# How it was run: as §1
# CP211 = assay: as above; conditions: P. falciparum in erythrocytes, SYBR Green DNA, 72 h; series mostly up to 28.7 µM
# How it was run: as §1
# CP203 = assay: as above; conditions: P. falciparum in erythrocytes, SYBR Green DNA, 72 h; series mostly up to 28.7 µM
# How it was run: as §1
# [4] = measured here: PEO1 parental Z-AUC
# [5] = TFE3-RCC UOK109 viability, measured here: UOK109 Z-AUC
# [6] = TFE3-RCC viability, measured here: UOK124 Z-AUC
# [7] = TFE3-RCC viability, measured here: UOK145 Z-AUC
# [8] = at 12.8 µM (top of the series), parasite line A
# [9] = at 12.8 µM (top of the series), parasite line B
smiles,measurement,setting,value
NCCCCCC(=O)O,Z-AUC,[1],1.55 (inactive)
same,Z-AUC,[1]; [4],1.11
same,Z-AUC,[1]; measured here: PEO4 Z-AUC,1.26
same,z-score,[2]; [5],0.855
same,z-score,[2]; [6],0.487
same,z-score,[2]; [7],0.828
same,"activity, negative = inhibition",[3]; [8],3.43% (inactive)
same,"activity, negative = inhibition",[3]; [9],5.54% (inactive)
same,Potency,3D7,inactive
same,Potency,7G8,inactive
same,Potency,AA1029,inactive
same,Potency,AS120,inactive
same,Potency,ATS189,inactive
same,Potency,ATS95,inactive
same,Potency,C2A,inactive
same,Potency,CP185,inactive
same,Potency,CP191,inactive
same,Potency,CP192,inactive
same,Potency,CP194,inactive
same,Potency,CP201,inactive
same,Potency,CP211,inactive
COc1nc(C)nc(Cl)c1NC1=NCCN1,Z-AUC,[1],-0.0792 (inactive)
same,Z-AUC,[1]; [4],-0.161
same,Z-AUC,[1]; measured here: PEO4 Z-AUC,0.307
same,z-score,[2]; [5],0.168
same,z-score,[2]; [6],0.306
same,z-score,[2]; [7],0.251
same,"activity, negative = inhibition",[3]; [8],1.48% (inactive)
same,"activity, negative = inhibition",[3]; [9],0.89% (inactive)
same,Potency,3D7,inactive
same,Potency,7G8,inactive
same,Potency,AA1029,inactive
same,Potency,AS120,inactive
same,Potency,ATS189,inactive
same,Potency,ATS95,inactive
same,Potency,C2A,inactive
same,Potency,CP185,inactive
same,Potency,CP191,inactive
same,Potency,CP192,inactive
same,Potency,CP194,inactive
same,Potency,CP201,inactive
same,Potency,CP203,inactive
same,Potency,CP211,inactive
CCN1CCCC1CNC(=O)c1cc(S(=O)(=O)CC)c(N)cc1OC (centres undefined),Z-AUC,[1],1.05 (inactive)
same,Z-AUC,[1]; [4],0.594
same,Z-AUC,[1]; measured here: PEO4 Z-AUC,0.466
same,z-score,[2]; [5],0.976
same,z-score,[2]; [6],0.754
same,z-score,[2]; [7],0.815
CC[C@@]1(O)C(=O)OCc2c1cc1n(c2=O)Cc2cc3c(CN(C)C)c(O)ccc3nc2-1,Z-AUC,[1],-0.723 (inactive)
same,Z-AUC,[1]; [4],-1.25
same,Z-AUC,[1]; measured here: PEO4 Z-AUC,-0.128
same,Potency,"[2]; TFE3-RCC UOK109 viability, active = Z-AUC below -0.8 in all three lines",5.9 µM (active)
same,z-score,[2]; [5],-0.963
same,z-score,[2]; [6],-2.75
same,z-score,[2]; [7],-1.63
same,Potency,[3]; parasite line A,3.55 µM (active)
same,Potency,[3]; parasite line B,7.08 µM (active)
same,Potency,3D7,5.62 µM (active)
same,Potency,AA1029,7.08 µM (active)
same,Potency,AS120,3.55 µM (active)
same,Potency,ATS95,3.16 µM (active)
same,Potency,C2A,8.91 µM (active)
same,Potency,CP191,8.91 µM (active)
same,Potency,CP194,4.78 µM (active)
same,Potency,CP203,6.75 µM (active)
same,Potency,CP211,6.01 µM (active)
CCC1(C)CC(=O)NC1=O (centres undefined),Z-AUC,[1],1.49 (inactive)
same,Z-AUC,[1]; [4],1.31
same,Z-AUC,[1]; measured here: PEO4 Z-AUC,1.61
same,z-score,[2]; [5],0.867
same,z-score,[2]; [6],0.609
same,z-score,[2]; [7],0.715
Cc1cc(C(C)(C)C)c(O)c(C)c1CC1=NCCN1,Z-AUC,[1],1.21 (inactive)
same,Z-AUC,[1]; [4],0.68
same,Z-AUC,[1]; measured here: PEO4 Z-AUC,0.695
same,z-score,[2]; [5],0.384
same,z-score,[2]; [6],0.625
same,z-score,[2]; [7],1.63
same,"activity, negative = inhibition","[3]; at 28.7 µM (top of the series), parasite line A",-4.77% (inactive)
same,"activity, negative = inhibition","[3]; at 28.7 µM (top of the series), parasite line B",-3.69% (inactive)
same,Potency,3D7,inactive
same,Potency,7G8,inactive
same,Potency,AA1029,inactive
same,Potency,AS120,inactive
same,Potency,ATS189,inactive
same,Potency,ATS95,inactive
same,Potency,C2A,inactive
same,Potency,CP185,inactive
same,Potency,CP191,inactive
same,Potency,CP192,inactive
same,Potency,CP194,inactive
same,Potency,CP201,inactive
same,Potency,CP211,inactive

# From PubChem BioAssay (NCATS)
